Laboratory results: PubChem BioAssay (NCI)
Compounds without any hit were thinned out: in the full panel of roughly 83,000, 20% have a hit.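 Results are percent growth after 48 hours of single-concentration exposure. 100 means growth as in untreated cells, lower positive values show inhibition; negative values down to -100 show cell death.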 Values without a mark were called inactive. The source made the active and inactive calls.

System: ACHN renal
Assay: NCI-60 one-dose screen, 48 h (100 = growth as untreated, 0 = no growth, -100 = all killed)
Details: 10 µM unless noted
Experimental: Growth inhibition of the ACHN human tumor cell line is measured as a screen for anti-cancer activity. Cells are grown in 96 well plates and exposed to the test compound for 48 hours. Compounds are tested at a single concentration, which is 10^-5 M for most compounds. The reported endpoint is percent growth (GI% or GIPRCNT), where numbers from 0 - 100% represent growth inhibition, and numbers from -100% - 0 represent cell death. For example, a value of 40 represents 60% growth inhibition. A value of 0 means no net growth occurred over the course of the experiment. A value of -40 indicates 40% of cells at the beginning of the experiment died by the end of the experiment. A value of -100 means all cells are dead at the end of the experiment.
NCI-60 Human Tumor Cell Lines Screen was performed using the standard one-dose NCI protocol, which is described in more detail at https://dtp.cancer.gov/discovery_development/nci-60/default.htm.
Compounds with GIPRCNT values below 10 were considered active. Activity score was based on GIPRCNT using the following formula: […]
Score is 0 for GIPRCNT values of 100 or above, 50 for GIPRCNT values of 0, and 100 for GIPRCNT values of -100.

Compound | growth
CCC(=O)Nc1cc(Nc2cc(NC3CC3)n3ncc(C#N)c3n2)ccc1C | 13.8%
NC(N)=NS(=O)(=O)c1ccc(N=NC2C(=O)NN(c3ccccc3)C2=O)cc1 (stereo not given) | 95.9%
O=S(=O)(Nc1ccc(C2CC2)cc1)c1ccc(-c2cnc(C3CC3)o2)cc1 | 87.6%
Oc1ccccc1-c1nnc(SCc2ccc(O)c3ncccc23)o1 | 25.4%
O=C1[C@@H]2Cc3c([nH]c4ccccc34)[C@H](c3c(Cl)cccc3Cl)N2C(=O)CN1C1CCN(Cc2c(F)cccc2F)CC1 | 81.6%
C#C[C@]1(O)CC[C@H]2[C@@H]3CC=C4c5sc(Nc6nc(C)cc(OC)n6)nc5CC[C@]4(C)[C@H]3CC[C@@]21C | 49.2%
Cc1cc(F)cc(NS(=O)(=O)c2ccc(-c3cnc(C4CC4)o3)cc2)c1 | 44.4%
COc1cc(/C=N/Nc2ccnc3cc(Cl)ccc23)cc(OC)c1O | -98.2% (active)
Cn1cc2c(c1)-c1c(sc3nc(-c4ccc(NC(=O)Nc5cc(C(C)(C)C)on5)cc4)cn13)CC2 | 42.1%
Oc1ccc(CSc2nnc(-c3ccccc3)n2-c2ccccc2)c2cccnc12 | 6.88% (active)
CCCCCCNC(=O)Oc1ccc(/C(=C(/C)c2ccccc2)c2ccc(OCCN(C)C)cc2)cc1 | 71.3%
CC(=O)c1ccc(NC(=O)COc2ccc(C3SCC(=O)N3c3ccc(Br)cc3)cc2)cc1 (stereo not given) | 97.6%
IP(CCCSc1n(Cc2ccc3ccccc3c2)c(-c2ccccc2)c(-c2ccccc2)[n+]1Cc1ccc2ccccc2c1)(c1ccccc1)(c1ccccc1)c1ccccc1 | 87.9%
Cc1cnc2nc(NN)[nH]n12 | 98.4%
NC(=O)c1c(NC(=O)c2cccc(OC(F)(F)F)c2)sc2c1CCC(=O)C2 | 20.2%
CC[C@H](C)[C@H]1NC(=O)[C@@H]([C@H](O)C(C)C)NC(=O)[C@@H](C)N(C)C(=O)[C@H](C)N(C)C(=O)[C@H](CC(C)C)NC(=O)[C@H](CC(C)C)N(C)C(=O)[C@H](C)N(C)C1=O | 5.95% (active)
COc1ccc([C@H]2[C@H](O)C(=O)N2c2cc(OC)c(OC)c(OC)c2)cc1 | 26.8%
CCC(C)[C@H]1OC(=O)[C@H](C(C)C)N(C)C(=O)[C@@H](C(C)C)OC(=O)[C@H](C(C)C)N(C)C(=O)[C@@H](C(C)CC)OC(=O)[C@H](C(C)C)N(C)C1=O (stereo not given in full) | 7.98% (active)
COc1ccc(CCN2C(=O)CSC2=S)cc1OC | 100%
O=S(=O)(NCCCNc1nccc(-n2cnc3ccccc32)n1)c1ccc(F)cc1 | 81.1%

Compound | growth
O=C(CSc1nnc(-c2ccc(Cl)cc2)n1-c1ccccc1)Nc1ccc(F)cc1 | 24.7%
CC1OC(O[C@@H]2[C@H](O)C(CO)OC(O[C@H]3COC(O[C@H]4CC[C@]5(C)[C@H]6CC[C@]78OC[C@@]9(CCC(C)(C)C[C@H]97)[C@H](O)C[C@@]8(C)[C@]6(C)CC[C@H]5C4(C)C)[C@@H](OC4OC(CO)[C@@H](O)[C@@H](O)[C@@H]4O)[C@@H]3O)[C@H]2OC2OC[C@@H](O)[C@@H](O)[C@@H]2O)[C@@H](O)[C@@H](O)[C@H]1O (stereo not given in full) | -92.5% (active)
COc1ccc(-c2cc(-c3cccc4ccccc34)n3c(n2)nc2ccccc23)cc1OC | 8.14% (active)
COc1cc2c3c(n(CCCN4CCC[C@H]4C(N)=O)c(=O)c2cc1OC)-c1cc2c(cc1C3=O)OCO2 | 0.589% (active)
CCOC(=O)C1=C(C)Nc2nc3ccccc3n2C1c1cccc(Br)c1 (stereo not given) | 88.9%
NCCN1CCN(c2nc(-c3ccccc3)nc3nc(-c4ccccc4)oc23)CC1 | -95.4% (active)
O=C(CSc1nnc(-c2cccs2)n1-c1ccccc1)Nc1ccc(F)cc1 | 90.9%
O=C(/C=C1\C=CN(CCCCO)c2ccccc21)n1ccc2ccccc21 | 93.7%
Oc1ccc(-c2nnc(SCc3ccc(O)c4ncccc34)n2-c2ccccc2)cc1 | 8.27% (active)
CCNC(=O)Oc1ccc(/C(=C(/C)c2ccc(Cl)cc2)c2ccc(OCCN3CCCC3)cc2)cc1 | 95%
O=S(=O)(NC1CC2CCC1C2)c1ccc2c(c1)C(=NO)c1cc(S(=O)(=O)NC3CC4CCC3C4)ccc1-2 (stereo not given) | -95.4% (active)
O=C1[C@@H]2Cc3c([nH]c4ccccc34)[C@H](c3c(Cl)cccc3Cl)N2C(=O)CN1C1CCN(Cc2ccccc2)CC1 | 43.5%
O=S(=O)(Nc1cc(Cl)cc(Cl)c1)c1ccc(-c2cnc(C3CC3)o2)cc1 | 53.3%
C#C[C@]1(O)CC[C@H]2[C@@H]3CC=C4c5sc(C6CC6)nc5CC[C@]4(C)[C@H]3CC[C@@]21C | 91.4%
CCNC(=NCCCN(C)C)N/C(N)=N/c1nc2ccccc2s1 | 95.3%
O=C(CN1CCN(c2cc(=O)n(-c3ccccc3)c3ccccc23)CC1)Nc1ccc([N+](=O)[O-])cc1 | 87%
N/C(=N\OC(=O)CSc1nc2ccccc2s1)c1ccc2ccccc2c1 | 91%
CS(=O)c1nccc(-c2c(-c3ccc(F)c(OCCc4ccccc4)c3)nc3sccn23)n1 (stereo not given) | 72.8%
CCOC(=O)c1c(Nc2ccccc2)nn2c(-c3ccc(OC)c(OC)c3)ccnc12 | 54.8%
NS(=O)(=O)c1ccc(-n2cc(CC=O)nn2)cc1 | 107%
